Inconclusive results are not listed. A number with no mark means an inactive call. Calls follow the shape of the full dose curve.
Test: qHTS for Inhibitors of Cell Surface uPA Generation: Wild-type Protective Antigen (WT-PrAg) Counterscreen for Cherry-picked Compounds; also: 0% is about no effect
Conditions: cells, WT protective antigen toxicity counterscreen; series mostly up to 115 µM; activity (protection): at the top concentration

Row | SMILES | activity (protection)
1 | CC1=NN(C(N)=S)C(=O)C1N=Nc1ccccc1C(=O)O (stereo not given) | -0.58%
2 | O=C(CN1CCOC1=O)N1CCCC(Nc2ccc(F)c(F)c2)C1 (stereo not given) | -0.513%
3 | CCc1ccc(NC(=O)Cn2cnc([N+](=O)[O-])c2)cc1 | -0.969%
4 | Cc1cnc(C(=O)OCC(=O)Nc2ccc3c(c2)OCCO3)cn1 | 0.158%
5 | CCOC(=O)C1CCN(CC(=O)Nc2cc(C)nn2-c2nc3ccccc3s2)CC1 | 12.1%
6 | Cc1cccc(C)c1NC(=O)c1c(O)c2ccccc2[nH]c1=O | -2.65%
7 | O=C(NCCS(=O)(=O)N1CCC2(CC1)OCCO2)c1ccc(F)cc1 | 0.583%
8 | COCCCN1CC23C=CC(O2)C(C(=O)O)C3C1=O (stereo not given) | -0.168%
9 | CC(=O)Nc1c2c(nn1-c1cccc(C)c1)CSC2 | 0.376%
10 | Cc1cc(C)cc(NC(=O)COC(=O)CCn2c(C)csc2=O)c1 | 0.0327%
11 | Cc1ccnc(NC(=O)CCNS(=O)(=O)c2ccc(C)c(C)c2)c1 | -0.664%
12 | CCO[C@H]1OC(C(=O)N2CCCCCCC2)=C[C@@H](c2ccc(C(F)(F)F)cc2)[C@@H]1CCCO | -1.81%
13 | CCn1nc(C)c(CNC(=O)C2CCC(=O)N(CCc3ccc(OC)cc3)C2)c1C (stereo not given) | -0.215%
14 | CCCCCN(C(=O)CCC(=O)OCCOc1cccc(Cl)c1)c1c(N)n(CCCC)c(=O)[nH]c1=O | -0.186%
15 | O=C1CCCC/C1=C\Nc1ccc(S(=O)(=O)Nc2cnc3ccccc3n2)cc1 | -0.866%
16 | CCc1ccccc1N(CC(=O)N1CCCC1)S(C)(=O)=O | 1.14%
17 | COc1ccc(C)cc1NC(=O)NNC(=O)C1CCC(C(C)(C)C)CC1 (stereo not given) | -2.37%
18 | COc1ccccc1N1CCN(Cc2ccc(SC)cc2)CC1 | -1.86%
19 | CCOc1ccc(N(CC(=O)Nc2ccc(CC)cc2)S(=O)(=O)c2c(C)[nH]c(=O)[nH]c2=O)cc1 | -0.814%
20 | CCOC(=O)C1(CC2CCCCO2)CCN(Cc2nccn2-c2cccc(C)c2)CC1 (stereo not given) | -2.03%

Row | SMILES | activity (protection)
21 | CC(OC(=O)c1cccc(-n2cnnn2)c1)C(=O)Nc1ccc(F)c(F)c1F (stereo not given) | -2.02%
22 | CC1CCCN(C(=O)c2ccc(CNc3c(N4CCCCC4)c(=O)c3=O)cc2)C1 (stereo not given) | 0.517%
23 | CCC1(C)NC(=O)N(CC(=O)Nc2sc3c(c2C(N)=O)CCC3)C1=O (stereo not given) | 6.41%
24 | CCOCCCn1c(SCC(=O)Nc2cc(OC)ccc2OC)nc2ccccc2c1=O | -2.4%
25 | Cc1ccsc1/C=C(\C#N)C(=O)NC1CCS(=O)(=O)C1 (stereo not given) | -0.97%
26 | CC1CN(C(=O)CCC(=O)NCc2ccccc2)c2ccccc2S1 (stereo not given) | 4.57%
27 | Cc1nc2ncccn2c1-c1csc(Nc2ccc(S(N)(=O)=O)cc2)n1 | -1.41%
28 | C=CC1=C(C(=O)O)N2C(=O)[C@@H](NC(=O)/C(=N\O)c3csc(N)n3)[C@H]2SC1 (stereo in doubt) | 0.487%
29 | O=C(c1ccccn1)C1CCCN(Cc2cn[nH]c2-c2cc3ccccc3o2)C1 (stereo not given) | -1.56%
30 | COc1ccc(-c2nn(CCC#N)cc2C(=O)Nc2cccc([N+](=O)[O-])c2)cc1OC | -1.26%
31 | CC(=O)Nc1sc(C)c(C)c1C(=O)OCC(=O)NC(C)c1ccccc1 (stereo not given) | 0.373%
32 | O=C(Nc1cccc(C2=NCCN2)c1)Nc1cccc(C2=NCCN2)c1 | -2.19%
33 | O=C(Nc1ccc(N2CCOCC2)cc1)c1ccc(Cl)c(S(=O)(=O)N2CCCC2)c1 | -0.904%
34 | O=C(COC(=O)C1CC2C=CC1C2)NCc1ccccc1Cl (stereo not given) | 1.12%
35 | Cc1ccc(S(=O)(=O)N2CCOCC2)cc1NC(=O)CSc1nc(N)cc(N)n1 | -0.596%
36 | CCCCn1c(-c2cccnc2)nc2cc3[nH]c(=O)c(C(C)C)nc3cc21 | 3.09%
37 | O=C(CCS(=O)(=O)c1ccc2c(c1)NC(=O)CS2)NCCc1ccc(Cl)cc1 | 0.14%
38 | Cc1cccc(C(=O)NC2CCN(CC(=O)N3CCOCC3)CC2)c1 | -0.973%
39 | COC(=O)C1C(=O)c2c([nH]c(C(=O)OC3CCCCC3)c2C)CC1C (stereo not given) | 0.16%
40 | Cc1ccc2sc(NNC(=O)c3ccc4c(c3)OCCO4)nc2c1C | -2.4%
